Reference: ChEMBL document CHEMBL1157539, “Thousands of chemical starting points for antimalarial lead identification” (Nature, 2010)

The molecules below were run on Plasmodium falciparum (assay: GSK_TCMDC: Inhibition of Plasmodium falciparum Dd2 in whole red blood cells, using parasite LDH activity as an index of growth. Test compounds present at 2uM).
Format: functional

Compound	Inhibition
Nc1c2ccccc2nc2ccc(-c3ccccc3)cc12	99%
CC(CN1CCN(C)CC1)C(=O)Nc1cccc(-c2ccc(-c3nc4cc(C(F)(F)F)ccc4[nH]3)cc2)c1 (stereo not given)	98%
Cc1nc2nc(N)nc(N)c2c(C)c1Cc1ccc(O)cc1.Cl	0%
Cc1cccc2nc(-c3cccc(-c4cccc(NC(=O)Nc5ccccc5)c4)c3)[nH]c12	64%
O=C(/C=C/c1ccc(Cl)c(Cl)c1)NCCCCCN1CCC(NC(=O)Nc2ccc(F)c(F)c2)CC1	4%
CCN(CC)CCN1C(=O)c2oc3ccc(Cl)cc3c(=O)c2C1c1ccc(SC)cc1 (stereo not given)	6%
Cc1cc2ncn(-c3nccc(NCc4ccc(F)cc4)n3)c2cc1C.O=C(O)C(F)(F)F	83%
O=C(Cc1ccc(Cl)cc1)Nc1cc(Cl)ccc1Cn1cnc(N2CCNCC2)cc1=O.O=C(O)C(F)(F)F	2%
CCNc1cc(-c2cccc(OC)c2)nc(Nc2ccc(F)cc2)n1	23%
O=C(NCCc1ccccc1)N(Cc1ccc(-c2cccc(CN3CCNCC3)c2)cc1)C1CCN(Cc2ccccc2)CC1.O=C(O)C(F)(F)F	29%
CCOC(=O)CNCC(=O)c1ccc(OCc2ccccc2)cc1.Cl	43%
COc1ccc(CCNCC(O)c2cccc(Br)c2)c(Cl)c1OC.Cl (stereo not given)	70%
CCN(CC)CCN(Cc1ccc(-c2ccc(C(F)(F)F)cc2)cc1)C(=O)Cn1c(CCc2cccc(F)c2F)cc(=O)c2c1CCCC2.O=C(O)C(O)C(O)C(=O)O	95%
CC(C)CC(C)NC(=O)C1Cc2c([nH]c3cc(Cl)ccc23)C2(CCN(CCc3ccccc3)CC2)N1 (stereo not given)	65%
O=C(c1ccc([N+](=O)[O-])o1)N1CCN(c2nc3c(F)cc(F)cc3s2)CC1	86%
COc1ccc2nc3ccccc3c(NCCN3CCN(C)CC3)c2c1	10%
COc1ccc(C(=O)CCC(=O)N(CCC2CCCN2C)Cc2ccc(-c3ccc(CNCCc4ccc(S(C)(=O)=O)cc4)cn3)cc2)cc1F.O=C(O)C(F)(F)F (stereo not given)	45%
Cn1nc(-c2ccc(NC(=O)Nc3cc(C(F)(F)F)cc(C(F)(F)F)c3)c(F)c2)c2cnc(NCCN3CCOCC3)nc21.O=C(O)C(F)(F)F	37%

Compound	Inhibition
CCOC(=O)c1cn(CC)c2cc(N3CCCCCC3)c(F)cc2c1=O	89%
COc1ccc(NC(=O)Nc2cccc(-c3cccc(-c4nc5ccccc5[nH]4)c3)c2)cc1	41%
CS(=O)(=O)O.FC(F)(F)COc1c(CNCCCCCCNCc2ccc3ccccc3c2OCC(F)(F)F)ccc2ccccc12	79%
COc1ccc2ncc(F)c(CCN3CC[C@H](NC(=O)c4ccc5c(n4)NC(=O)CS5)[C@H](O)C3)c2n1.Cl	88%
COc1ccc2[nH]ccc(=NN=Cc3cccc(F)c3)c2c1	65%
O=c1cc(NCCC(CNCc2ccoc2)NCc2cc(Br)cc(Br)c2)[nH]c2ccccc12 (stereo not given)	28%
COc1ccc(F)cc1-c1ccc(C(=O)N2CCCN(c3ccc(C(F)(F)F)cn3)CC2)cc1	100%
CN(C)c1ccc(-c2ccc(C(=O)NC3CCN(Cc4ccc(C(C)(C)C)cc4)CC3)s2)cc1.O=C(O)C(F)(F)F	59%
O=C(Nc1cccc(-c2nn3ncccc3c2-c2ccnc(Nc3cccc(C(F)(F)F)c3)n2)c1)c1c(F)cccc1F	68%
CCN(CC)CCCC(C)Nc1c2ccccc2nc2ccc3ccccc3c12.Cl (stereo not given)	89%
Cc1noc(C)c1CN1Cc2ccccc2OC2(CCN(Cc3c[nH]c4cnccc34)CC2)C1.O=C(O)C(F)(F)F	12%
CCC[C@@H]([C@@H](CC(C)C)C(=O)N[C@H](C(=O)Nc1nccs1)C(C)(C)SCCNC(=O)OCC)N(O)C=O	97%
COc1cc2nc(N3CCC(CCCC4CCNCC4)CC3)nc(NCc3ccccn3)c2cc1OC.O=C(O)C(F)(F)F	6%
O=C(/C=C/c1ccc(Cl)c(Cl)c1)NCCCCCN1CCC(C(=O)Nc2cccc(Cl)c2)CC1	0%
COc1ccc(Cl)cc1N1CCN(CCCNC(=O)c2ccc(-c3nc4cc(Cl)c(F)cc4[nH]3)cc2)CC1	98%
CNC(=O)Cc1ccc(C(=O)Nc2cccc(-c3csc(-c4nc5ccccc5[nH]4)c3)c2)cc1	69%
O=C(Nc1cccc(CN2CCCN(CCc3ccccc3)CC2)c1)c1ccc(Cl)c(Cl)c1.O=C(O)C(F)(F)F	15%
